Source: PubChem BioAssay (NCATS)
Inconclusive results are not listed. Where a call stands in place of a potency, no number is given. Activity calls are given as the source filed them. Calls follow the shape of the dose curve; as a rule, active = well fitted curve in the direction sought with a large enough effect; inconclusive = small, poorly fitted or top-dose-only effect, or another doubt; inactive = no such curve, though single readings can be large; an effect the other way counts as inactive or inconclusive.

Tests used:
[1] = target: Aldehyde dehydrogenase, mitochondrial (Homo sapiens) (UniProt P05091); assay: qHTS for Inhibitors of the Aldehyde Dehydrogenase Family (ALDH2) Primary screen (AID 2061308); also: nearly all actives have a fitted effect of over 55% in size
[2] = target: Retinaldehyde dehydrogenase 3 (Homo sapiens) (UniProt P47895); assay: qHTS for Inhibitors of the Aldehyde Dehydrogenase Family (ALDH1A3) Primary screen (AID 2061315)

SMILES | Potency [1] | Potency [2]
CNc1oc(-c2ccc3cnccc3c2)nc1C#N | inactive | inactive
Cc1ccccc1C(=O)N1CCc2cc(-n3cc(NC(=O)Cc4ccccc4)cn3)ccc21 | inactive | inactive
COc1ccc(CN(Cc2ccccc2)C(=O)c2ccc(OC)cc2O)cc1 | inactive | inactive
Cc1cc2c(s1)c1cnn(Cc3ccc(C(=O)O)cc3)c(=O)c1n2C | inactive | inactive
COc1cc(C(=O)NC(=S)Nc2cccc(NC(=O)c3ccccc3)c2)cc(OC)c1OC | inactive | inactive
CCOC(=O)c1c(CNCc2ccccc2F)c2sc(C)cc2n1C | inactive | inactive
c1csc(CCNc2ncnc3ccc(-c4ccc5c(c4)OCO5)cc23)c1 | inactive | inactive
CC1=CC(=O)C2C(C)(C)CCCC2(C)C12CCC1(COC(=O)C1)O2 (stereo not given) | inactive | inactive
CC(C)N1Cc2ccc(Nc3nn4c(=O)c5ccccc5nc4s3)cc2C1 | inactive | inactive
COc1ccc(C2Nc3ccccc3C(=O)N2Cc2ccc3c(c2)OCO3)cc1COc1c(C)cc(NC(C)=O)cc1C (stereo not given) | inactive | inactive
O=[S+]([O-])(NC[C@H]1CCC[C@H](CN[S+](=O)([O-])c2c(F)cccc2F)C1)c1ccc2c(c1)OCCO2 | inactive | inactive
O=C(Nc1ccccn1)c1sc2ccc([N+](=O)[O-])cc2c1Cl | inactive | inactive
Cc1cccc(Nc2nn3c(=O)c4ccccc4nc3s2)c1 | inactive | inactive
CC(C)(N)C(=O)Nc1ccc(Cl)cc1C(=O)c1ccc[nH]1 | inactive | inactive
CC/C(=C(\c1ccc(O)cc1)c1ccc(OCCNC)cc1)c1ccccc1 | inactive | inactive
